The structures appear in SMILES notation. Results filed as inconclusive are left out. A number with no mark means an inactive call. Active and inactive are the calls of the source. Calls follow the shape of the dose curve; as a rule, active = well fitted inhibition curve with a large enough effect; inconclusive = small, poorly fitted or top-dose-only effect; inactive = flat fitted curve, though single readings scatter.
Potency is read from the fitted curve at half-maximal effect.

For one test, the system named is CP291. Kind of test: qHTS profiling for inhibitors of Plasmodium falciparum proliferation (AID 504749). Also: nearly all actives have a fitted effect of over 60% in size.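 As to activity, negative = inhibition: 0% = DMSO vehicle and full inhibition = artemisinin control.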 As to conditions: P. falciparum in erythrocytes, SYBR Green DNA, 72 h; series mostly up to 28.7 µM; activity, negative = inhibition: at the top concentration. In short, it runs like this:
(§1)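 Readout was DNA-dye fluorescence from lysed cultures, ex 485/em 535 nm. Parasitized red cells had grown 72 h with compound; data scaled between 0.29 uM artemisinin and DMSO wells and corrected using vehicle-only plates.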
`NCc1ccccc1Sc1ccccc1CO`: the “activity, negative = inhibition” value was -14.7%.

As to `O=C(c1ccc(F)cc1)C1CCN(CCn2c(=S)[nH]c3ccccc3c2=O)CC1`, the Potency was 6.75 µM (active).

For `COc1ccc(C(=O)c2ccccc2O)c(O)c1`, the “activity, negative = inhibition” value is -13.2% [at 12.8 µM].

On to `CCc1ccc(C(=O)C(C)CN2CCCCC2)cc1` (stereo not given), for which the “activity, negative = inhibition” value is -2.33%.

`CCCN(CCc1cccs1)[C@H]1CCc2c(O)cccc2C1`: the Potency was 10.7 µM (active).

`C#C[C@]1(O)CC[C@H]2[C@@H]3CCC4=CC(=O)CC[C@@H]4[C@H]3CC[C@@]21CC`: the “activity, negative = inhibition” value is -6.18%.

Regarding `FC1(F)C(F)(F)C(F)(F)C2(F)C(F)(F)C(F)(F)C(F)(F)C(F)(F)C2(F)C1(F)F` (stereo not given), the “activity, negative = inhibition” value is 1.13%.

Regarding `CCCc1ncc(C[n+]2ccccc2C)c(N)n1`, the “activity, negative = inhibition” value is 10.8% [at 12.8 µM].

Regarding `O=C(O)C1(C(=O)O)CCC1.[NH2-].[NH2-].[Pt+2]`, the “activity, negative = inhibition” value was 3.64%.

As to `Cc1cc(CC(=O)O)c(C)n1-c1ccc(Cl)cc1`, the “activity, negative = inhibition” value is -13.1%.

Take `O=C(Oc1cccc2cccnc12)c1ccccc1`: the “activity, negative = inhibition” value was -11.7%.

As to `CN(C)C(=O)Nc1ccc(Cl)c(Cl)c1`, the “activity, negative = inhibition” value is -18.8%.

Turning to `Cc1ccc(O)c([C@H](CCN(C(C)C)C(C)C)c2ccccc2)c1`, the Potency was 9.53 µM (active).

Regarding `O=C(O)c1ccc(S(=O)(=O)N(Cl)Cl)cc1`, the “activity, negative = inhibition” value is 0.565%.

Consider `CN(C)CCC[C@@]1(c2ccc(F)cc2)OCc2cc(C#N)ccc21`, for which the “activity, negative = inhibition” value was -20.2%.

In the case of `N=C(N)N1CCc2ccccc2C1`, the “activity, negative = inhibition” value is -2.66%.

Take `O=[N+]([O-])c1cccc(S(=O)(=O)NCCNS(=O)(=O)c2cccc([N+](=O)[O-])c2)c1`: the “activity, negative = inhibition” value is -18.3%.

With `COc1ccc(C(=O)c2ccccc2)c(O)c1`, the “activity, negative = inhibition” value is 0.987%.

On to `COc1cc(C(=O)N2CCCCCCC2)cc(OC)c1OC`, for which the “activity, negative = inhibition” value was 0.118%.

With `Cc1cccc(C)c1NC(=O)c1ccccc1C(=O)O`, the “activity, negative = inhibition” value was -1.79%.

For `CC(=O)NCCCCCC(=O)O`, the “activity, negative = inhibition” value is -10.8%.

For the compound `O=C1C(=O)c2ccccc2C(O)=C1C1CCC(c2ccc(Cl)cc2)CC1` (stereo not given), the Potency was 0.0064 µM (active).

Take `Cc1cccc(C)c1NC(=O)CN1CCCC1`: the “activity, negative = inhibition” value was -6.47%.

Take `CCOC(=O)c1c(N)sc2c1CCN(Cc1ccccc1)C2`: the Potency is 8.49 µM (active).

Turning to `NC(N)=NCc1cccc(I)c1`, the “activity, negative = inhibition” value is -4.15%.

For the compound `COc1cc(O)c(C(=O)c2ccccc2)cc1S(=O)(=O)O`, the “activity, negative = inhibition” value was -14.9%.

Turning to `CC(C)(C)CC(C)(C)c1ccc(O)c(-n2nc3ccccc3n2)c1`, the “activity, negative = inhibition” value was -7.98%.

In the next test the test system is CP297. The test is described as above. The conditions noted are these: P. falciparum in erythrocytes, SYBR Green DNA, 72 h; series mostly up to 28.7 µM; activity, negative = inhibition: at the top concentration. In short, it runs like this: as §1
Consider `CN1CCN(c2cc3c(cc2F)c(=O)c(C(=O)O)cn3-c2ccc(F)cc2)CC1`, for which the “activity, negative = inhibition” value was -7.42%.

For the compound `O=C(c1ccc(F)cc1)C1CCN(CCn2c(=S)[nH]c3ccccc3c2=O)CC1`, the Potency was 6.75 µM (active).

For `COc1ccc(C(=O)c2ccccc2O)c(O)c1`, the “activity, negative = inhibition” value is -16.6% [at 12.8 µM].

As for `CCc1ccc(C(=O)C(C)CN2CCCCC2)cc1` (stereo not given), the “activity, negative = inhibition” value was -0.854%.

Take `CCCN(CCc1cccs1)[C@H]1CCc2c(O)cccc2C1`: the Potency was 6.75 µM (active).

Regarding `C#C[C@]1(O)CC[C@H]2[C@@H]3CCC4=CC(=O)CC[C@@H]4[C@H]3CC[C@@]21CC`, the “activity, negative = inhibition” value was 7.19%.

Turning to `FC1(F)C(F)(F)C(F)(F)C2(F)C(F)(F)C(F)(F)C(F)(F)C(F)(F)C2(F)C1(F)F` (stereo not given), the “activity, negative = inhibition” value is 0.842%.

Regarding `CCCc1ncc(C[n+]2ccccc2C)c(N)n1`, the “activity, negative = inhibition” value is 1.53% [at 12.8 µM].

Consider `O=C(O)C1(C(=O)O)CCC1.[NH2-].[NH2-].[Pt+2]`, for which the “activity, negative = inhibition” value is -8.62%.

For `O=C(Oc1cccc2cccnc12)c1ccccc1`, the “activity, negative = inhibition” value was -6.59%.

Consider `C[N+]1(C)CCC(=C(c2ccccc2)c2ccccc2)CC1`, for which the “activity, negative = inhibition” value was -9.15% [at 12.8 µM].

In the case of `O=C(O)c1ccc(S(=O)(=O)N(Cl)Cl)cc1`, the “activity, negative = inhibition” value is 11.7%.

Regarding `N=C(N)N1CCc2ccccc2C1`, the “activity, negative = inhibition” value was 2.52%.

Take `O=[N+]([O-])c1cccc(S(=O)(=O)NCCNS(=O)(=O)c2cccc([N+](=O)[O-])c2)c1`: the “activity, negative = inhibition” value is -20.3%.

`COc1ccc(C(=O)c2ccccc2)c(O)c1`: the “activity, negative = inhibition” value is 2.81%.

For `COc1cc(C(=O)N2CCCCCCC2)cc(OC)c1OC`, the “activity, negative = inhibition” value is 10.9%.

Take `Cc1cccc(C)c1NC(=O)c1ccccc1C(=O)O`: the “activity, negative = inhibition” value was 1.56%.

Take `CC(=O)NCCCCCC(=O)O`: the “activity, negative = inhibition” value was -13.7%.

As for `Cc1cccc(C)c1NC(=O)CN1CCCC1`, the “activity, negative = inhibition” value is -15.9%.

Take `CCOC(=O)c1c(N)sc2c1CCN(Cc1ccccc1)C2`: the Potency was 7.57 µM (active).

On to `COc1cc(O)c(C(=O)c2ccccc2)cc1S(=O)(=O)O`, for which the “activity, negative = inhibition” value was -18.9%.

With `CC(C)(C)CC(C)(C)c1ccc(O)c(-n2nc3ccccc3n2)c1`, the “activity, negative = inhibition” value is -23.2%.

Turning to `Oc1ccc(Cl)cc1Cc1cc(Cl)ccc1O`, the “activity, negative = inhibition” value was -18.3%.
